ELG1 genotoxic = genotoxicity induction in ELG1-luciferase HEK293T cells | HEK293T ELG1-luciferase reporter, luminescence, 16 h | Potency, µM (top dose mostly 46 µM), actives largely listed as activators | 1.3% of 330,000 active; further: nearly all actives have a fitted effect of over 60% in size
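Step 1: seed 2,000 HEK293T ELG1-luciferase cells per well. Step 2: add compound or DMSO, incubate 16 hr at 37 °C. Step 3: ONE-Glo, 30 min at room temperature, read luminescence.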
KinaseGlo FLuc = blocks Kinase-Glo luciferase, a counter-screen artifact. Q27757. Kinase-Glo luciferase, ATP luminescence, 8 min. Potency, µM (doses to about 38.3 µM), hits mostly inhibitors. 0.28% of 200,000 active; further: nearly all actives have a fitted effect of over 60% in size
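Compounds were added to a substrate mix at pH 7.2 (50 mM imidazole, 10 uM ATP, within the enzyme's linear range), followed by Kinase-Glo detection reagent; luminescence was measured after 8 minutes at ambient temperature.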
Rab9 promoter act = Rab9 promoter activation | AID 485297 | Potency, µM (doses to about 9.22 µM), actives largely listed as activators | 2.8% of 320,000 active | Huh7 Rab9 promoter-luciferase reporter, luminescence, 24 h; further: nearly all actives have a fitted effect of over 60% in size
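Luminescence from Amplite-detected luciferase (10 minutes, ambient) reports Rab9 promoter activation. Before that, stable Rab9-luciferase Huh7 cells (1500/well, reduced-serum OP-MEM I plus 10% FBS) were exposed to compound for 24 hours at 37C.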
NPC1 promoter act = activators of NPC1 promoter; AID 485313; Huh7 NPC1 promoter luciferase reporter, 24 h; 2.4% of 320,000 active; Potency, µM (top dose mostly 9.22 µM), usual class: activators; further: nearly all actives have a fitted effect of over 60% in size
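Stable NPC1-promoter luciferase Huh7 line; cpd (DMSO) 24 h, 37 °C, 5% CO2; Amplite luciferase reagent 10 min RT; luminescence readout. qHTS format.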
SMN2 splice up = increases expression of the SMN2 splice variant | HEK293 SMN2-luciferase splicing reporter, luminescence, 30-36 h | Potency, µM (doses to about 46.1 µM), usual class: activators | 2.8% of 210,000 active; further: nearly all actives have a fitted effect of over 55% in size
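qHTS luciferase splicing reporter: luminescence rises when SMN2 exon 7 is included in transfected HEK293 cells. Compound exposure lasted 30-36 h at 37C, with 4.5 mM final sodium butyrate as control, followed by a ONE-Glo read.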
FLuc counter = counter-screen for miR-21 project: firefly luciferase inhibitors or activators. P08659. Potency, µM (titrated, usually from 57.5 µM), hits mostly inhibitors. purified FLuc, Km substrates, luminescence inhibition. AID 588342. 6.9% of 360,000 active; further: nearly all actives have a fitted effect of over 55% in size
Target sequence (P08659 whole entry, looked up): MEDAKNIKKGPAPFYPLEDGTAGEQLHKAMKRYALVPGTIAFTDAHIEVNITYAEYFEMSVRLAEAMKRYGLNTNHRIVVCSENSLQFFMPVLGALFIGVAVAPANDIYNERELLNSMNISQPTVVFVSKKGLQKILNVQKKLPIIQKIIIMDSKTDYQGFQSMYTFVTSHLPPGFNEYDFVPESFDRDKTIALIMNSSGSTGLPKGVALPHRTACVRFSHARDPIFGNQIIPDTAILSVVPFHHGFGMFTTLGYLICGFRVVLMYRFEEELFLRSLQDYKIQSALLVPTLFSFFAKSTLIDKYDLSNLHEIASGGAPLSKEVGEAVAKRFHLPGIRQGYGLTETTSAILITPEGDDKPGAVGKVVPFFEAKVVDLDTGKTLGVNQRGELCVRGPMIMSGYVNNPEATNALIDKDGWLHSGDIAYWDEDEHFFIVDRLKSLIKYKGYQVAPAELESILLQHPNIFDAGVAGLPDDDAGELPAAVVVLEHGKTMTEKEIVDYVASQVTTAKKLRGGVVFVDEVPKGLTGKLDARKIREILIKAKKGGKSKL
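Purified P. pyralis luciferase (10nM final) with 10uM D-luciferin and 10uM ATP (Km levels) in 50mM Tris acetate pH 7.5, 10mM Mg acetate, 0.01% Tween-20, 0.05% BSA; qHTS 6-point titration, ~60 µM downward; luminescence read.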
A number is an active result; 0 = inactive; ? = inconclusive; - = no result given; [ ] = dose if it differs, or a comment. The list is not random: actives were taken first. Their share in the collection is about 7.3%. The call rests on the fitted dose curve; in most records, active means well fitted curve in the direction sought with a large enough effect; inconclusive means small, poorly fitted or top-dose-only effect, or another doubt; inactive means no such curve, though single readings can be large; an effect the other way counts as inactive or inconclusive.

SMILES	ELG1 genotoxic	KinaseGlo FLuc	Rab9 promoter act	NPC1 promoter act	SMN2 splice up	FLuc counter
COC(=O)C(C)N1C(=O)S/C(=C\c2cc(C)n(-c3ccccn3)c2C)C1=O (stereo not drawn)	1.64µM	0	2µM	2µM	0	2.69µM
Cc1ccc(Nc2n[nH]c(C)c2[N+](=O)[O-])cc1	0	0	3.55µM	2.82µM	17.8µM	19µM
Cc1ccc(F)c(Cn2cnc3c(cnn3C(C)(C)C)c2=O)c1Cl	0	-	0	0	-	?
Cn1c(N=NC(=O)c2ccccc2)c(O)c2ccccc21	?	0	0.56µM	0.71µM	1.3µM	0.85µM
Cc1cc(C(=O)OC(C)C(=O)Nc2nc(-c3ccccc3)cs2)c(C)o1 (stereo not drawn)	0	0	0	0	0	0
CC1CC(C)CN(CC(=O)Nc2ccc3c(c2)OCCO3)C1 (stereo not drawn)	?	0	?	?	0	15µM
O=C1OC2(c3cc(Br)c(O)c(Br)c3Oc3c2cc(Br)c(O)c3Br)c2c(Cl)c(Cl)c(Cl)c(Cl)c21	-	-	-	-	0	-
CC1=C(C(=O)Nc2cc(C)ccn2)C(c2ccc(C)cc2)C2=C(CCCC2=O)N1 (stereo not drawn)	0	0	0	0	10µM	0
Cc1ccc(NC(=O)c2cc(-c3ccco3)on2)cc1C	?	0	0	0	0	2.7µM
CC(C)c1ccc2oc(-c3ccc(NC(=O)c4ncn[nH]4)cc3)nc2c1	9.2µM	0	?	?	?	1.5µM
CCOC(=O)Cc1csc(NC(=O)c2ccncc2)n1	0	0	0	0	0	0
O=C(CSc1nnc(-c2ccccc2)o1)NCC1CCCCC1	0	0	0	0	0	0
Cc1csc(=N)n1-c1ccc(Cl)cc1	?	0	3.5µM	?	0	9.5µM
COc1ccc(/C=N/NC(=O)C(=O)Nc2ccccn2)cc1OC	0	0	0	0	0	0
CCc1ccc2c(COC(=O)c3n[nH]c4ccccc34)cc(=O)oc2c1	?	0	?	?	?	5.4µM
CCOC(=O)C1CCN(C(=O)Cn2c(-c3cccs3)cc3cc(Cl)ccc32)CC1	-	-	-	-	-	0
Cn1c(SCC(=O)NCC2CCCO2)ncc(C(=O)Nc2ccccc2)c1=O (stereo not drawn)	?	-	0	0	-	?
Cc1ccc2[nH]c(-c3ccc(F)cc3F)cc(=O)c2c1	-	0	-	-	-	-
C/C(=N\NC(=O)c1ccc(F)cc1)c1cccc(NC(=O)c2ccco2)c1	0	0	0	0	0	4.8µM
Cc1cc2nc(-c3ccc(OCc4ccccc4C)cc3)cc(C(F)(F)F)n2n1	-	-	-	-	0	0
O=C(O)CCCC(=O)Nc1ccc(N2CCCC2)cc1	0	0	0	0	0	15.1µM
Cc1ccc(NC(=O)c2c(C)nn(-c3ccccc3)c2Cl)cc1	0	0	0	0	0	15µM
COc1ccc(NC(=O)NCc2ccc(Cl)cc2)cc1	0	-	0	0	-	0
C/C(=N\Nc1nc(C)cc(C)n1)c1ccc(C)o1	0	-	0	0	-	0
Cc1nc(N)sc1-c1csc(N(C)c2ccc(O)cc2)n1	?	0	?	?	?	4.8µM
SMILES	ELG1 genotoxic	KinaseGlo FLuc	Rab9 promoter act	NPC1 promoter act	SMN2 splice up	FLuc counter
Cc1cccc(-c2nc3nc(C)cc(NC(C)c4ccccc4)n3n2)c1 (stereo not drawn)	-	-	-	-	-	17µM
O=C(Nc1ccn(-c2ccccc2)n1)c1ccc(Cl)cc1	0	0	0	0	0[1.84 µM]	13µM
Cc1ccc(-c2nnc(-c3cc(C)on3)o2)cc1	3.26µM	-	0.562µM	0.794µM	-	1.51µM
CN(C)CCNC(=O)c1ccc(-n2c(-c3ccccc3)cc3c2CCCC3)cc1	-	-	-	-	-	0
CCC(=O)c1cc2c(cc1NC(=O)c1ccc(C)cc1)OCCO2	?	0	0	0	?	0
CCc1ccc(C(=O)c2cn(CC(=O)NCCc3ccccc3)c3nc(C)ccc3c2=O)cc1	-	-	-	-	-	0
CNC(=O)CSc1ncnc2c1cnn2-c1ccccc1	0	0	?	0	0	?
Cc1ccc2c(COC(=O)c3c(C)noc3C)cc(=O)oc2c1	0	0	0	0	0	?
CC1CCCC(NC(=O)c2ccc3c(c2)OCCO3)C1C (stereo not drawn)	?	-	1.6µM	4µM	-	13µM
CC(=O)c1cc(-c2ccc(F)cc2)n(CCC(=O)Nc2nc3c(C)cccc3s2)c1C	-	-	-	-	-	0
Cc1nc2nc[nH]n2c(=O)c1CCOC(=O)c1ccccc1F	0	0	0	0	-	11µM
O=C1Nc2ccccc2S/C1=C/c1cccs1	0	-	0	0	-	?
COc1cccc(-c2nc(=S)c3c(o2)CCCC3)c1	?	0	?	0	?	3µM
O=C(/C=C\c1ccc(-c2ccccc2)o1)c1ccccc1	?	0	?	?	?	6µM
O=C1CC(/C=C/c2ccccc2)=Nc2ccccc2N1	?	0	0.89µM	2µM	0	2.7µM
Fc1ccccc1C1CC(c2ccco2)=Nc2ccccc2S1 (stereo not drawn)	?	-	0	0	-	21.3µM
O=C(NC12CC3CC(CC(C3)C1)C2)c1ccc(-c2cccc(Cl)c2)o1	?	0	0.89µM	2.8µM	0	2.4µM
Cc1nc(NC(=O)c2ccc(Br)s2)sc1C(=O)N(C)C	9.2µM	0	3.5µM	3.2µM	11µM	7.6µM
Cc1ccc(C(=O)Nc2cccc(NC(=O)c3cccs3)c2)c(C)c1	0	-	0	0	-	12µM
NC(=O)c1cc(Cc2ccccc2)sc1NC(=O)c1ccco1	?	0	4.5µM	3.5µM	16µM	9.5µM
NS(=O)(=O)c1ccc(-c2ccc(/C=N/Nc3ccc(C(=O)O)cc3)o2)cc1	0	-	0	0	-	7.6µM
O=C(Nc1cccn(Cc2c(F)cccc2Cl)c1=O)NC1CCCCC1	0	0	0	0	-	13µM
O=C1c2ccccc2-c2nnc(-c3ccc(F)cc3)cc21	?	5µM	0.32µM	?	2.5µM	0.43µM
Nc1nc(-c2ccc3c(c2)CCC(=O)N3)cs1	?	0	0	0	?	?
Cc1ccc2c(c1)N(C(=O)N1CCC(C(=O)NCCc3ccc(Cl)cc3)CC1)CC(C)O2 (stereo not drawn)	-	-	-	-	-	0
SMILES	ELG1 genotoxic	KinaseGlo FLuc	Rab9 promoter act	NPC1 promoter act	SMN2 splice up	FLuc counter
CCOC(=O)c1ccccc1NC(=O)Cn1cc(C(=O)c2cccc(OC)c2)c(=O)c2ccc(C)nc21	-	-	-	-	-	0
N#Cc1ccc(-c2csc(NC(=O)c3cc(-c4cccs4)nc4ccccc34)n2)cc1	0	-	0	0	-	0
CCn1nnnc1SCC(=O)Nc1nnc(C(C)C)s1	0	0	0	0	0.4µM	0
Cc1nc2c(C(=O)N3CCN(C)CC3)cnn2c(C)c1Cc1ccc(Cl)cc1	0	0	0	0	0	0
CC(=O)c1ccc(OCc2cc(C(=O)N(C)CCOc3ccc(C)cc3)no2)cc1	2.9µM	-	4µM	2.5µM	-	9.5µM
COC(=O)c1csc(C(=O)c2c[nH]c3ccccc23)n1	-	0	-	-	-	-
Cc1nn(C)c(C)c1S(=O)(=O)N1CCC(C(=O)Nc2ccc3c(c2)OCCO3)CC1	18µM	0	0	0	0	15µM
